From ChEMBL document CHEMBL4513216, “Probing the Open Global Health Chemical Diversity Library for Multistage-Active Starting Points for Next-Generation Antimalarials” (ACS Infect Dis, 2020)
Screen size: about 69,000 compounds; about 8,600 (12%) showed an effect of 50% or more. The list comes from a sample in which strong results are over-represented; it also holds similar structures and randomly drawn compounds.

Test system: Plasmodium berghei
Assay: Screen against P. berghei liver stage (PbLuc), transformed with Luciferase, at 10uM
Format: functional, HepG2
Details: tested at 10 uM

In order of rising INHIBITION:
1. CN(Cc1ccccc1OC(F)(F)F)C(=O)C1CCCN(C(N)=O)C1 (stereo not drawn)  -116%
2. COc1cc2c(nn1)CCN(Cc1nc(Cc3ccccc3)no1)C2  -112%
3. COc1ccccc1C(C)N(C)Cc1nc2c(cnn2C)c(=O)[nH]1 (stereo not drawn)  -75.245%
4. OC(CN1CCN(Cc2nc(C3CC3)no2)CC1)c1ccccc1 (stereo not drawn)  -45.9%
5. CCCn1nccc1-c1cc(C2CCN(S(C)(=O)=O)CC2)nc(C)n1  -39.4%
6. CC(=O)N(C)Cc1nn(C)c2c1CN(Cc1ccsc1)C2  -37.9%
7. CCOCC(O)CN1CCN(C(=O)c2cc(C)ccc2OC)CC1 (stereo not drawn)  -35.7%
8. O=C(NCCNc1ncccn1)C1CCN(C(=O)N2CCCC2)CC1  -33.9%
9. c1ccc(CCc2n[nH]c(C3CCC3)n2)cc1  -31.9%
10. O=C(NCCn1ccc(-c2ccccn2)n1)C1CC1  -30%
11. Cc1noc(C)c1CC(=O)N1CCC(c2ccn3nccc3n2)CC1  -27.8%
12. c1csc(N2CCCN(c3nccn4cnnc34)CC2)n1  -27.8%
13. c1cncc(OCc2noc3c2CN(Cc2cccs2)CC3)c1  -26.5%
14. Nc1cc(CCCNC(=O)NC2CCCC2)nn1-c1ccccc1  -26.2%
15. CC(C)NC(=O)c1ccc2c(c1)C1(CCN(C(C)C)CC1)C(=O)N2  -25.1%
16. CN1CCN(S(=O)(=O)NCC2COc3ccccc3C2)CC1 (stereo not drawn)  -22.1%
17. CC(C)CCn1c(=O)[nH]c2cn(-c3ccc(F)cc3)c(=O)n21  -15%
18. COc1cccc2c1OCC(CNC(=O)Cc1c(C)nc(N)nc1C)C2 (stereo not drawn)  -13%
19. O=C(C1CCCO1)N1CCCn2c(nnc2Cn2ccnc2)C1 (stereo not drawn)  -12.4%
20. C1CC(CO[C@@H]2CC[C@H]3[C@H]2OCCN3CC2CC2)CCO1  -11.6%
21. CC(=O)N1CCCC1c1nccnc1NCc1cccnc1 (stereo not drawn)  -9.51%
22. c1ccc2c(c1)cnn2CCCNC1CCOC2(CCOCC2)C1 (stereo not drawn)  -9.39%
23. CC(C)N(C(=O)CCc1cccc(F)c1)C1CCOCC1  -6.34%
24. Cn1nc(Cn2cccc2)c2c1CN(Cc1ccsc1)C2  -5.08%
25. CC(C)(C)CC(=O)NCCn1ccc(-c2ccncc2)n1  -4.99%
26. c1cncc(OCc2noc3c2CN(Cc2ccoc2)CC3)c1  -3.95%
27. CCCc1n[nH]cc1C(=O)NCC1COc2cc(OC)ccc2C1 (stereo not drawn)  -3.83%
28. COc1ccc2cc(C(=O)NCCc3nc(C)no3)[nH]c2c1  -1.79%
29. O=C1CC(c2ccc(O)cc2)c2c(n3ccsc3nc2=O)N1 (stereo not drawn)  2.66%
30. O=C(CSC1=NS(=O)(=O)c2cc(F)ccc2N1)Nc1ccc(Cl)cc1  3.52%
31. COc1ccc(COCC(O)CNC(=O)c2cc(C)no2)cc1 (stereo not drawn)  5.03%
32. CCN(CC)CCCNc1nc(C)nc2c1CCN(C)C2  5.185%
33. O=C(O)c1cccnc1CN1CCCCC1CCc1cccs1 (stereo not drawn)  5.78%
34. CCCN(CCC)c1ncc(S(=O)(=O)c2cccc(C)c2)c(N)n1  6.29%
35. OC1(CNc2ccc(F)cc2)CCNCC1  6.29%
36. Cc1ccc(CN2CCC[C@]3(C(=O)O)CN(C)C[C@@H]3C2)s1  6.79%
37. CC(=O)NCc1noc2c1CN(Cc1cccs1)CC2  6.83%
38. Cc1nc(NC(=O)N[C@H](CO)c2ccccc2)sc1C  7.3%
39. C1CC(CO[C@@H]2CC[C@H]3[C@H]2OCCN3CC2CCOCC2)CCO1  7.31%
40. Cc1cc(C)cc(OCCN(C)Cc2ccc(S(=O)(=O)N(C)C)o2)c1  7.39%
41. Cc1nc2c(c(NCCN3CCOCC3)n1)CCN(C)C2  7.55%
42. COCC1CC2(CCN(Cc3ccccn3)CC2)CN1c1ncccn1 (stereo not drawn)  8.67%
43. O=C(CCn1c(C(F)(F)F)cc2cccnc21)NC1CCCC1  8.72%
44. CCc1nnc2n1CCN(Cc1ncc(-c3ccccc3)o1)C2  9.665%
45. Cc1nccc(N2CCCC2CCNS(C)(=O)=O)n1 (stereo not drawn)  10.9%
46. Cc1nc(C2CCCN(C(=O)COCCc3ccccc3)C2)no1 (stereo not drawn)  11.2%
47. Cn1cc(CC2CCN(C(=O)NCc3csc(C4CC4)n3)C2)cn1 (stereo not drawn)  11.8%
48. CC(C)(C)C(=O)NCCn1ccc(-c2ccncc2)n1  11.9%
49. CNc1cncc(C2CCN(S(C)(=O)=O)CC2)n1  12.8%
50. COc1ccnc(N(C)Cc2ccccc2OC(F)(F)F)n1  15.2%
51. CC(C)Cc1nc(CN2CCOC(Cn3cncn3)C2)no1 (stereo not drawn)  15.3%
52. CC(C)(C)Oc1ccc(NCC(=O)NCc2ccco2)cc1  16.1%
53. O=C(CSC1=NS(=O)(=O)c2cc(F)ccc2N1)Nc1cccc(Cl)c1  16.6%
54. COc1cc2c(nn1)CCN(Cc1ncc(C(C)(C)C)o1)C2  18.9%
55. CCCN(CCC)c1ncc(S(=O)(=O)c2ccc(C)cc2)c(N)n1  20.4%
56. O=C(N1CCCC1)N1CCc2onc(COc3cccnc3)c2C1  20.6%
57. O=C(c1ccc[nH]1)N1CCc2onc(COc3cccnc3)c2C1  21.8%
58. Cc1ccc(NCC2(O)CCNCC2)cc1C  23.1%
59. c1ccc(Cc2nc(CN3CCCC3Cn3cncn3)cs2)cc1 (stereo not drawn)  23.5%
60. CN1CCC(C(=O)NCCC2CN(c3cnn(C)c(=O)c3)CCO2)CC1 (stereo not drawn)  23.6%
61. CO[C@@H]1CC[C@H]2[C@H]1OCCN2CC1CC1  23.6%
62. O=S(=O)(NCC1CCN(c2cnccn2)CC1)c1cccs1  25.1%
63. O=C1NCCCN1Cc1nc(-c2ccc(N3CCCCC3)cc2)no1  26.4%
64. O=C(NCCn1ccc(-c2ccncc2)n1)c1ccncc1  26.4%
65. COc1ccc2nc(CNC(=O)c3cc(C(C)C)on3)[nH]c2c1  27.5%
66. CCO[C@@H]1CC[C@H]2[C@H]1OCCN2CC1CCOCC1  27.6%
67. CCc1cc(=O)n(CCNC(=O)Nc2ccc(OC(F)(F)F)cc2)cn1  28%
68. COc1ccc2c(c1)OCC(CNC(=O)NC(C)(C)C)C2 (stereo not drawn)  31%
69. O=C(NCCn1ccc(-c2ccccn2)n1)c1ccncc1  31.2%
70. CC(C)n1cc(S(=O)(=O)N2CCCCCC2)cn1  33.3%
71. O=C(c1cncc(NCC2COc3ccccc3C2)n1)N1CCCC1 (stereo not drawn)  33.7%
72. CCN(CC1CCOC1)C(=O)c1cnc2onc(C)c2c1 (stereo not drawn)  34.15%
73. COc1ccc2cnn(CC(=O)NCC3CCCO3)c(=O)c2c1OC (stereo not drawn)  34.5%
74. CNC(=O)CCc1cc(C)nc(C2CCN(c3cnccn3)CC2)c1  34.65%
75. O=C(CC1CCCC1)NCCn1ccc(-c2ccncc2)n1  36.3%
76. O=C1OCCCN1Cc1nc(-c2ccncc2)no1  36.5%
77. CCn1nc(C(C)C)cc1C(=O)NCc1nc2ccc(OC)cc2[nH]1  37.6%
78. CN1CCN(C(=O)c2nc3c(s2)CCCN3C(=O)C2CC2)CC1  37.9%
79. CS(=O)(=O)N1CC[C@H]2OCC[C@@]2(C(=O)NCCc2ccccn2)C1  38.5%
80. CCS(=O)(=O)NCC1CCN(c2cnccn2)CC1  40%
81. COc1cccc2c1OCC(CNc1ccc(C)nn1)C2 (stereo not drawn)  42.7%
82. CCCC(NC(=O)c1ccccc1Br)c1nnn[nH]1 (stereo not drawn)  43.1%
83. Cc1ccc2[nH]c(=O)cc(C(=O)N[C@@H]3C[C@@H](CO)N(C)C3)c2c1  46.7%
84. CC(=O)NCc1noc2c1CN(Cc1cnn(C)c1)CC2  46.7%
85. Cc1ccc(OCCN(C)Cc2ccc(S(=O)(=O)N(C)C)o2)cc1  47.7%
86. CN(CCOc1ccc(Cl)cc1)Cc1ccc(S(=O)(=O)N(C)C)o1  51%
87. CCCN(CCC)c1ncc(S(=O)(=O)c2ccccc2)c(N)n1  52.4%
88. O=C(NCCn1ccc(-c2ccncc2)n1)C1CC1  52.6%
89. CCO[C@@H]1CC[C@H]2[C@H]1OCCN2CC1CCC1  54.7%
90. CCc1nc2c(NCC3COc4c(cccc4OC)C3)ncnc2o1 (stereo not drawn)  55.4%
91. O=C1OCCCN1Cc1nc(-c2ccc(N3CCCCC3)cc2)no1  55.5%
92. COc1ccc2nc(CCNC(=O)c3cc(CC(C)C)no3)[nH]c2c1  55.5%
93. c1cncc(OCc2noc3c2CN(Cc2ccsc2)CC3)c1  56.1%
94. O=C(CSC1=NS(=O)(=O)c2cc(F)ccc2N1)Nc1ccc(Cl)c(Cl)c1  57.3%
95. Cc1nc2c(c(NCCCN3CCOCC3)n1)CCN(C)C2  59.7%
96. Cc1nnsc1C(=O)NCCn1ccc(-c2ccncc2)n1  61.5%
97. COc1ccc(NCC2(O)CCNCC2)cc1OC  62.7%
98. CC(=O)NCc1noc2c1CN(Cc1ccsc1)CC2  64.5%
99. O=C(NCCn1ccc(-c2ccncc2)n1)c1ccc2c(c1)OCO2  64.5%
100. C1CCC(CO[C@@H]2CC[C@H]3[C@H]2OCCN3CC2CCOCC2)C1  65.6%
101. O=C(c1cc[nH]n1)N1CCc2onc(COc3cccnc3)c2C1  67.2%
102. CCc1nc2c(NCC3COc4cc(OC)ccc4C3)ncnc2o1 (stereo not drawn)  67.7%
103. CC(=O)NCc1nn(C)c2c1CN(Cc1ccsc1)C2  69.7%
104. COc1ccc2nc(CNC(=O)c3cc(C(C)C)no3)[nH]c2c1  73.4%
105. CN(Cc1ccccc1OC(F)(F)F)C(=O)C1CC1  82.7%
106. CCc1ccc(S(=O)(=O)NCC2CCN(c3cnccn3)CC2)s1  83%
107. COc1cc2c(nn1)CCN(Cc1nnc(Cc3ccccc3)o1)C2  88.5%
108. CCc1nc2c(NCC3COc4ccccc4C3)ncnc2o1 (stereo not drawn)  91.5%
